The source of these data is the supplement of paper PMC10498489.

Hit rate of the full screen: of about 2,300 compounds, about 330 (14%) showed activity. Only a sample is shown. Unmarked numbers belong to inactive results.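 Rule for the calls: active = median modified Z-score above 1.96; inactive = 1.96 or below.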

The assay has as its system HepG2 Srxn1-GFP reporter cells (+30 nM CDDO-Me). As to the kind of experiment: Srxn1-GFP intensity median modified Z-score relative to plate median; higher = stronger NRF2 / oxidative stress reporter activation, active = hit call of the paper. The conditions noted are these: 10 µM; exposure time: 24h. In a few lines: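 The modified Z-score of GFP intensity was computed per plate, and the median over replicates is reported. HepG2 Srxn1-GFP BAC reporter cells in three replicate plates were treated for 24 h with compound at 10 μM plus an NRF2 activator at 30 nM (≤0.1% DMSO). Per-cell cytoplasmic GFP came from confocal images, excluding those with under 100 cells, and scaling used 1.4826 × median absolute deviation.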
On to `N#Cc1ccc2[nH]cc(CCCCN3CCN(c4ccc5oc(C(N)=O)cc5c4)CC3)c2c1` [euspeclibcmpd2178], for which the “Srxn1-GFP intensity median modified Z-score” value was 0.321. As for `Clc1ccc(CSC(Cn2ccnc2)c2ccc(Cl)cc2Cl)cc1` (stereo not given) [euspeclibcmpd401], the “Srxn1-GFP intensity median modified Z-score” value was 22.5 (active).

With `CCc1cccc2c(C(=O)COC(=O)c3c4c(nc5ccccc35)CCC(C(C)(C)C)C4)c[nH]c12` (stereo not given), the “Srxn1-GFP intensity median modified Z-score” value is 1.73. Take `S=C=Nc1ccc(N=C=S)cc1` [euspeclibcmpd1177]: the “Srxn1-GFP intensity median modified Z-score” value is 20.6 (active). Next, `CN1CCN(CCCN2c3ccccc3Sc3ccc(C(F)(F)F)cc32)CC1` [euspeclibcmpd306]: 0.328. For `CN1C2CC[C@H]1C[C@@H](OC(=O)C(O)c1ccccc1)C2` (stereo not given in full) [euspeclibcmpd2075], the “Srxn1-GFP intensity median modified Z-score” value was 0.0546. `CC(CS)C(=O)N1CCCC1C(=O)O` (stereo not drawn) [euspeclibcmpd337]: the “Srxn1-GFP intensity median modified Z-score” value was -0.273.

As for `CC(=O)N1CCN(c2ccc(OCC3CO[C@](Cn4ccnc4)(c4ccc(Cl)cc4Cl)O3)cc2)CC1` (stereo not given in full) [euspeclibcmpd169], the “Srxn1-GFP intensity median modified Z-score” value was 0.674.

Regarding `C[C@]12CCC3c4ccc(O)cc4CCC3C1C[C@@H](O)[C@@H]2O` (stereo not given in full) [euspeclibcmpd2155], the “Srxn1-GFP intensity median modified Z-score” value is -0.253. Next, `NC(=O)c1cc[n+](C=C2CSC3C(NC(=O)C(c4ccccc4)S(=O)(=O)O)C(=O)N3C2C(=O)O)cc1` (stereo not given) [euspeclibcmpd2133]: -0.143. Next, `N=c1[nH]c(=NC2CC2)c2ncn(C3C=C[C@@H](CO)C3)c2[nH]1` (stereo not given in full) [euspeclibcmpd479]: -0.254; `CCCCCC(=O)Cc1cc(O)cc(O)c1C(=O)Oc1cc(CC(=O)CCCCC)c(C(=O)O)c(OC)c1` [euspeclibcmpd1619]: -0.366. Next, `CC=C(C(=CC)c1ccc(O)cc1)c1ccc(O)cc1` [euspeclibcmpd91]: 13.6 (active). Consider `NCCc1cc[nH]n1` [euspeclibcmpd614], for which the “Srxn1-GFP intensity median modified Z-score” value is 1.24.

Consider `CC(=O)OC1CC(OC(C)=O)C2(C)C(CC(OC(C)=O)C3(C)C2CCC2(C)C(c4ccoc4)OC(=O)C4OC423)C1(C)C` (stereo not given) [euspeclibcmpd1940], for which the “Srxn1-GFP intensity median modified Z-score” value is 0.483.

Turning to `CCC(CCC(C)[C@H]1CCC2C3CC=C4C[C@@H](OC(C)=O)CC[C@]4(C)C3CC[C@@]21C)C(C)C` (stereo not given in full) [euspeclibcmpd1595], the “Srxn1-GFP intensity median modified Z-score” value was -0.573. Take `COC(=O)c1c(C)cc(OC(=O)c2c(C)cc(O)c(C=O)c2O)c(C)c1O` [euspeclibcmpd1556]: the “Srxn1-GFP intensity median modified Z-score” value was 12.5 (active). Turning to `COc1cc(OC)c2c(=O)c(-c3ccc4c(c3)OCO4)coc2c1` [euspeclibcmpd1964], the “Srxn1-GFP intensity median modified Z-score” value was 0.515. For `COc1ccc2cc3[n+](cc2c1OC)CCc1cc2c(cc1-3)OCO2` [euspeclibcmpd1051] the value was 6.03 (active); for `CC(=O)N[C@@H]1[C@@H](OC(C)C(=O)O)[C@H](O)[C@@H](CO)O[C@H]1O` (stereo not given in full) [euspeclibcmpd2433], -0.153.

`CC(=O)Oc1ccc(O)cc1` [euspeclibcmpd2324]: the “Srxn1-GFP intensity median modified Z-score” value was 5.59 (active). In the case of `O=C(O)C(O)C(O)C(O)C(O)C(=O)O` (stereo not drawn) [euspeclibcmpd2053], the “Srxn1-GFP intensity median modified Z-score” value was -0.466. For the compound `NC[C@@H]1O[C@H](O[C@@H]2[C@@H](CO)OC(O[C@@H]3[C@@H](O)[C@H](N)C[C@H](N)[C@H]3O[C@H]3O[C@H](CO)[C@@H](O)[C@H](O)[C@H]3N)[C@@H]2O)[C@H](N)[C@@H](O)[C@@H]1O` (stereo not given in full) [euspeclibcmpd563], the “Srxn1-GFP intensity median modified Z-score” value was -0.129. Next, `Cc1cc(C)c2c(=O)c3c(oc2c1)C(=O)N(Cc1ccc(F)cc1)C3c1cccc(O)c1` (stereo not given): 1.43.

As for `CCC(C)[C@H]1O[C@]2(C=C[C@@H]1C)C[C@@H]1C[C@@H](C/C=C(\C)[C@@H](OC3C[C@H](OC)C(O[C@H]4C[C@H](OC)[C@@H](NC(C)=O)[C@H](C)O4)[C@H](C)O3)[C@@H](C)/C=C/C=C3\CO[C@@H]4[C@H](O)C(C)=CC(C(=O)O1)[C@]34O)O2` (stereo not given in full) [euspeclibcmpd495], the “Srxn1-GFP intensity median modified Z-score” value is 0.588.

For `CC(=O)NC1C(O)OC(CO)C(O)C1O` (stereo not given) [euspeclibcmpd1995], the “Srxn1-GFP intensity median modified Z-score” value is -0.204. As to `Clc1ccc(COC(Cn2ccnc2)c2ccc(Cl)cc2Cl)cc1` (stereo not given) [euspeclibcmpd413], the “Srxn1-GFP intensity median modified Z-score” value is 15.1 (active). For `COc1ccc2c(c1OC)OC[C@@H](c1ccc(OC)c(OC)c1OC)C2` [euspeclibcmpd1365], the “Srxn1-GFP intensity median modified Z-score” value is 0.0257. For `COc1ccc(-c2oc3ccccc3c(=O)c2OC)cc1` [euspeclibcmpd1341] the value was 0.287.

Regarding `CCCCCCCCCCOc1cc2c(=O)c(C(=O)OCC)c[nH]c2cc1OCC` [euspeclibcmpd775], the “Srxn1-GFP intensity median modified Z-score” value was 0. For `CC(=O)OC1(C(C)=O)CCC2C3=CC(Cl)=C4CC(=O)C5CC5C4(C)C3CCC21C` (stereo not given) [euspeclibcmpd1971] the value was -0.163; for `CC(=O)OC1=C2C(C)C(O)CC(O)(C(OC(=O)c3ccccc3)C3C4(OC(C)=O)COC4CC(O)C3(C)C1=O)C2(C)C` (stereo not given) [euspeclibcmpd1937], 0.285. In the case of `CC(=CC(=O)OCCCCCCCCC(=O)O)C[C@@H]1OC[C@H](C[C@@H]2O[C@H]2[C@@H](C)[C@H](C)O)[C@@H](O)[C@H]1O` [euspeclibcmpd851], the “Srxn1-GFP intensity median modified Z-score” value was 0.838.

Regarding `CCCC1O[C@@H]2CC3C4CC=C5CC(=O)C=CC5(C)C4[C@@H](O)CC3(C)[C@]2(C(=O)CO)O1` (stereo not given in full) [euspeclibcmpd352], the “Srxn1-GFP intensity median modified Z-score” value was -0.649. With `CCN(C(=O)COC(=O)C1=NNC(=O)CC1)C1CCS(=O)(=O)C1` (stereo not given), the “Srxn1-GFP intensity median modified Z-score” value was 1.01.
